# Measurements published in PubChem BioAssay AID720697 (Broad Institute, 2013).
# Potency and affinity values are given separately. Inconclusive results are not listed. A call without a number means that no potency is given here. Active and inactive are the calls of the source.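 Rule for the calls: active = signal loss with fitted half-maximal concentration at or below twice the top valid tested dose in every test run; inconclusive = runs disagree, flat 30 to 70% signal loss, or poor fit; inactive = all runs flat, opposite direction, or potency beyond limit.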
# Test: general mammalian cell viability loss – inhibitor set, cherry-pick, set 2, cytotoxicity control for miR-122 modulator project, dose response (AID 720697)
row,Structure (SMILES),outcome
1,CCN(C[C@@H]1[C@@H](c2ccccc2)[C@@H](CO)N1C(=O)COC)S(C)(=O)=O,inactive
2,C[C@@H]1CN([C@H](C)CO)C(=O)c2cc(-c3cncnc3)cnc2O[C@H]1CN(C)Cc1ccc(Oc2ccccc2)cc1,inactive
3,COC(=O)C[C@H]1CC[C@H]2[C@H](COc3ccc(NC(=O)NC(C)C)cc3C(=O)N2C)O1,inactive
4,CCN(C[C@@H]1N[C@@H](CO)[C@@H]1c1ccc(C2=CCCC2)cc1)C(=O)c1cccnc1,inactive
5,O=C(Nc1ccccc1)N1C[C@@H]2[C@H](c3ccccc31)[C@H](CO)N2C(=O)c1ccncc1,inactive
6,COc1ccc2[nH]c(=O)c(COC(=O)c3ccco3)cc2c1,inactive
7,CN1C(=O)c2cc(NC(=O)c3cccs3)ccc2OC[C@H]2O[C@@H](CC(=O)NCCN3CCCCC3)CC[C@H]21,inactive
8,CN1C(=O)c2cc(NC(=O)c3ccc(C(F)(F)F)cc3)ccc2OC[C@@H]2O[C@H](CC(=O)NC3Cc4ccccc4C3)CC[C@H]21,inactive
9,CNC(=O)C[C@H]1CC[C@@H]2[C@H](COc3ccc(NC(=O)c4cccc(OC)c4)cc3C(=O)N2C)O1,inactive
10,COCC(=O)N(C)C[C@H]1Oc2cc(-c3ccccc3F)ccc2S(=O)(=O)N([C@@H](C)CO)C[C@@H]1C,inactive
11,C/C=C/c1ccc([C@@H]2[C@@H](CO)N[C@@H]2CN(C(=O)C2CCCC2)C(C)C)cc1,inactive
12,C[C@H](CO)N1C[C@H](C)[C@@H](CN(C)CC2CCCCC2)OCCCC[C@H](C)Oc2ccc(NC(=O)Nc3cccc4ccccc34)cc2C1=O,inactive
